High-throughput results (PubChem)
Shown is part of a subset that was picked to be rich in hits.
IL-1B inflam inh – blocks inflammasome-driven IL-1 beta release; THP-1 LPS/ATP IL-1B secretion, AlphaLISA, 16 h; active compounds read low; hit rate 4.7% among 360,000; activity change, % at 57.5 µM; AID 743279; in the data active means activity change below about -50%; inconclusive means mostly about -30% to -49%
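THP-1 cells pretreated 1 hr with compounds (up to 57.5 uM final), then stimulated with LPS (250 ng/mL final) plus ATP (1.25 mM final); secreted IL-1B measured by AlphaLISA after 16 hr, decreased signal indicating inhibition.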
TDP1 cell CPT – growth inhibition of DT40 Tdp1-/-;hTDP1 cells with camptothecin (screen for TDP1 inhibitors); chicken DT40 Tdp1-/-;hTDP1 cells + 20 nM CPT, ATP luminescence, 48 h; hit rate 12% among 420,000; Potency, µM (top dose mostly 46.2 µM), without a hit: at the top dose activity change, negative = growth inhibition, actives largely listed as inhibitors; further: potency means the concentration at half of the fitted maximal effect; nearly all actives have a fitted effect of over 55% in size
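Chicken DT40 Tdp1-/- cells complemented with human TDP1, 400 cells/well, exposed to compounds plus 20 nM camptothecin for at least 48 h at 37 C; viability read as ATP content by CellTiter-Glo luminescence.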
DT40 TDP1 no CPT – qHTS for Inhibitors of human tyrosyl-DNA phosphodiesterase 1 (TDP1): qHTS in cells in absence of CPT; Potency, µM (highest dose often 46.2 µM), for the others: top-dose activity change, negative = growth inhibition, hits mostly inhibitors; hit rate 15% among 420,000; DT40 Tdp1-/- hTDP1 cells, no CPT, ATP luminescence, 48 h; further: potency means the concentration at half of the fitted maximal effect; nearly all actives have a fitted effect of over 55% in size
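Luminescent ATP content (CellTiter-Glo) served as the growth readout. Knockout chicken DT40 cells expressing human TDP1 were exposed to compounds without camptothecin for a minimum 48 hr at 37 °C.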
ALOX12 inh – blocks human arachidonate 12S-lipoxygenase. purified 12hLO, xylenol orange hydroperoxide absorbance. Potency, µM (highest dose often 108 µM), inactives show top-dose activity change, negative = inhibition, usual class: inhibitors. P18054. hit rate 1.1% among 580,000; further: potency means the concentration at half of the fitted maximal effect
Target sequence (P18054 whole entry, looked up): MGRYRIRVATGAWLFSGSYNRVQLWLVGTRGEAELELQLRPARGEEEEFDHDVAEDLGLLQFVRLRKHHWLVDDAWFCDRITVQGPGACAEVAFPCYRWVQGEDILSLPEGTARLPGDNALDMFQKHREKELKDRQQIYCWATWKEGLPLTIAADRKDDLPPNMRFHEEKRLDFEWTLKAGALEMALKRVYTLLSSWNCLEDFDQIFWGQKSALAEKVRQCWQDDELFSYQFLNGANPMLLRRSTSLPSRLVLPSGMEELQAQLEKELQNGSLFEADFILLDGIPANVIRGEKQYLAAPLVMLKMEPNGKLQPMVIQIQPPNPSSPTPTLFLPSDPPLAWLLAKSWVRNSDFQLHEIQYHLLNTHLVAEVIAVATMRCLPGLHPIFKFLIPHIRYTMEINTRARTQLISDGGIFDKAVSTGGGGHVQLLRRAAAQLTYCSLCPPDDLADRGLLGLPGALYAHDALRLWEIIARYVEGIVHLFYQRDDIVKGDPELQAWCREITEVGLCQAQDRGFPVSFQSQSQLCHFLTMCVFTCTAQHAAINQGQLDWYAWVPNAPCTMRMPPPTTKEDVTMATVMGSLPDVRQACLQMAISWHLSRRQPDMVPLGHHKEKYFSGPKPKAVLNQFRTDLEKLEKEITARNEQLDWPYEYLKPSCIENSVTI
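Purified human 12hLO at 150 nM in 25 mM Hepes, 0.01% Triton X-100, pH 7.0, preincubated 15 min at room temperature with compound. Reaction started with 40 uM arachidonic acid, 30 min at room temperature. Hydroperoxide measured by Fe-xylenol orange, 573/405 nm absorbance ratio.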
HT1080NT lethal – kills 2HG-producing HT-1080-NT fibrosarcoma cells. HT-1080-NT fibrosarcoma viability, CellTiter-Glo ATP luminescence, 48 h. Potency, µM (titrated, usually from 46.1 µM), for inactives: top-dose activity, negative = less viability, actives largely listed as cytotoxic. hit rate 1.6% among 360,000. AID 686970;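 further: NT is the 2HG producing partner of a matched IDH1 knockdown line; potency means the concentration at half of the fitted maximal effect; 0% = DMSO-treated cells and -100% = media-only wells without cells; nearly all actives have a fitted effect of over 55% in size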
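750 cells/well, RPMI + 5% FBS; 2 h settle, compound pin-transfer, 48 h at 37 degrees C. CellTiter-Glo 10 min RT, luminescence. Normalized to DMSO and media-only wells.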
HT1080 IDH1KD tx – kills HT-1080 cells with IDH1 knockdown; HT-1080 IDH1 knockdown viability, ATP luminescence, 48 h; Potency, µM (top dose mostly 46.1 µM), inactives show at the top dose activity, negative = toxicity, most hits filed as cytotoxic; hit rate 2% among 360,000; AID 686971;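 further: potency means the concentration at half of the fitted maximal effect; 0% = DMSO wells and -100% = cell-free medium wells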
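Cytotoxicity counter-line: IDH1KD HT-1080, 48 h, CellTiter-Glo. Curves classed by r2, magnitude and activity.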
* hit, by the source's call; [ ] = another dose, or the depositor's remark. Unless noted, the call rests on the fitted dose curve; in most records, active means well fitted curve in the direction sought with a large enough effect; inconclusive means small, poorly fitted or top-dose-only effect, or another doubt; inactive means no such curve, though single readings can be large; an effect the other way counts as inactive or inconclusive. Unless noted, on the % scale 0 is the no-effect control and ±100 the full control effect.

How did CC(=O)c1c(O)cc(O)c(C(C)=O)c1O do in these assays?
IL-1B inflam inh: 39; TDP1 cell CPT: 21µM*; DT40 TDP1 no CPT: inconclusive; HT1080NT lethal: 13µM*; HT1080 IDH1KD tx: 18µM*

What do the screens show for `CC(C)CN1C(=O)c2cccn2CC1C(=O)O` (centres undefined)?
ALOX12 inh: 23%

How did COCCN(Cc1cc2ccc(C)c(C)c2nc1Cl)C(=O)N1CCOCC1 do in these assays?
IL-1B inflam inh: inconclusive; TDP1 cell CPT: inconclusive; DT40 TDP1 no CPT: inconclusive; ALOX12 inh: -26%; HT1080NT lethal: 0%; HT1080 IDH1KD tx: 21%

How did CC(C)CC(N)c1csc(Nc2cc(Oc3ccccc3)ncn2)n1 (centres undefined) do in these assays?
IL-1B inflam inh: 0; TDP1 cell CPT: 23µM*; DT40 TDP1 no CPT: 21µM*; ALOX12 inh: inconclusive; HT1080NT lethal: 21µM*; HT1080 IDH1KD tx: -24%

What do the screens show for `CC(C)COc1cccc(-c2cc(C(=O)Nc3ccon3)c3ccccc3n2)c1`?
IL-1B inflam inh: -22; TDP1 cell CPT: 16µM*; DT40 TDP1 no CPT: 10µM*; ALOX12 inh: -11%; HT1080NT lethal: inconclusive; HT1080 IDH1KD tx: inconclusive

What do the screens show for `C=CCn1c(=N)n(CC(=O)c2ccccc2)c2ccccc21`?
IL-1B inflam inh: inconclusive; TDP1 cell CPT: inconclusive; DT40 TDP1 no CPT: inconclusive; ALOX12 inh: 9%; HT1080NT lethal: -2%; HT1080 IDH1KD tx: -19%

What do the screens show for `CCCOc1ccc(-c2c(C(=O)N/N=C/c3ccncc3)nnn2-c2nonc2N)cc1`?
IL-1B inflam inh: -54*; TDP1 cell CPT: 2%; DT40 TDP1 no CPT: 22%; ALOX12 inh: 13%; HT1080NT lethal: inconclusive; HT1080 IDH1KD tx: inconclusive

How did CC(=O)NC(c1cccc([N+](=O)[O-])c1)c1ccc2cccnc2c1O (centres undefined) do in these assays?
IL-1B inflam inh: 189; TDP1 cell CPT: 2.6µM*; DT40 TDP1 no CPT: 1µM*; ALOX12 inh: 11%; HT1080NT lethal: inconclusive; HT1080 IDH1KD tx: inconclusive

How did O=C(NCc1ccncc1)c1nc(-c2ccc(Br)o2)no1 do in these assays?
ALOX12 inh: 20%

What do the screens show for `Cc1ccc(C2=Nc3ccccc3N=C(C(Cl)Cl)C2)cc1`?
IL-1B inflam inh: -26; TDP1 cell CPT: 18µM*; DT40 TDP1 no CPT: 16µM*; ALOX12 inh: -3%; HT1080NT lethal: -27%; HT1080 IDH1KD tx: inconclusive

How did COc1ccc(C(=O)Nc2ccccc2N2CCOCC2)cc1Br do in these assays?
IL-1B inflam inh: -20; TDP1 cell CPT: inconclusive; DT40 TDP1 no CPT: inconclusive; ALOX12 inh: -27%; HT1080NT lethal: 11%; HT1080 IDH1KD tx: 7%

Results for CCCCCCCCCC[n+]1cccc2c3ccccc3ccc21 ?
IL-1B inflam inh: 0; TDP1 cell CPT: 0.33µM*; DT40 TDP1 no CPT: 0.15µM*; ALOX12 inh: -20%; HT1080NT lethal: 4.1µM*; HT1080 IDH1KD tx: 2.3µM*

Results for CCC1CN(C(=O)c2ccc3nc(-c4ccccc4)cn3c2)CCN1C(C)C (centres undefined) ?
ALOX12 inh: 18%

Results for CCOCCn1ccc2c(OCC(=O)Nc3ccc(C(N)=O)cc3)cccc2c1=O ?
TDP1 cell CPT: inconclusive; DT40 TDP1 no CPT: 15µM*; ALOX12 inh: -12%

Results for O=c1oc2ccccc2c(N2CCCC2)c1NS(=O)(=O)c1ccc(F)cc1 ?
ALOX12 inh: -23%

Results for CCCn1c(=O)c2ccccc2n(CC(=O)N(C)c2cccc(Cl)c2)c1=O ?
ALOX12 inh: -34%

Results for CN1CCC(C(=O)NCc2c[nH]c3ncccc23)CC1 ?
ALOX12 inh: 37%[176 µM]

What do the screens show for `O=C(N/N=C/C(Br)=C/c1ccccc1)c1cnccn1`?
IL-1B inflam inh: -99*; TDP1 cell CPT: 1.6µM*; DT40 TDP1 no CPT: 2.3µM*; ALOX12 inh: 178%; HT1080NT lethal: inconclusive; HT1080 IDH1KD tx: inconclusive

How did COc1cccc(C(=O)N2CCN(c3cc(C(F)(F)F)ncn3)CC2)c1 do in these assays?
ALOX12 inh: 18%

Results for S=C(NCc1ccc(Cl)cc1)NC1CCCC1 ?
ALOX12 inh: 40µM*

Results for Clc1cccc(Cl)c1C=Nc1ccc(-c2ccc(N=Cc3c(Cl)cccc3Cl)cc2)cc1 ?
ALOX12 inh: -3%

Results for COc1ccc2nc(N3C(=O)C(O)=C(C(=O)c4ccco4)C3c3ccc(C)o3)sc2c1 (centres undefined) ?
IL-1B inflam inh: 52; TDP1 cell CPT: -17%; DT40 TDP1 no CPT: 18µM*; ALOX12 inh: inconclusive; HT1080NT lethal: -26%; HT1080 IDH1KD tx: -28%

What do the screens show for `COc1cccc(-n2c(SCC(=O)Nc3cccc(Cl)c3)nc3c(oc4ccccc43)c2=O)c1`?
TDP1 cell CPT: inconclusive; DT40 TDP1 no CPT: -5%; ALOX12 inh: -23%

What do the screens show for `Cc1[nH]nc2c1C(c1ccc(F)cc1)C(C#N)=C(N)O2` (centres undefined)?
IL-1B inflam inh: -28; TDP1 cell CPT: -1%; DT40 TDP1 no CPT: 3%; ALOX12 inh: 28%; HT1080NT lethal: -1%; HT1080 IDH1KD tx: 16%

Results for O=C(CSc1nnc(SCc2ccc(Cl)cc2)s1)N/N=C/c1c[nH]c2ccccc12 ?
IL-1B inflam inh: 1; TDP1 cell CPT: inconclusive; DT40 TDP1 no CPT: inconclusive; ALOX12 inh: -15%; HT1080NT lethal: inconclusive; HT1080 IDH1KD tx: 18µM*

What do the screens show for `Cc1ccccc1-c1cc(-c2ccccc2O)n[nH]1`?
IL-1B inflam inh: -9; TDP1 cell CPT: 21µM*; DT40 TDP1 no CPT: 23µM*; ALOX12 inh: inconclusive; HT1080NT lethal: inconclusive; HT1080 IDH1KD tx: inconclusive

Results for CCCC1=NCCn2cccc21 ?
IL-1B inflam inh: 10; TDP1 cell CPT: -9%; DT40 TDP1 no CPT: -4%; ALOX12 inh: -12%; HT1080NT lethal: 7%; HT1080 IDH1KD tx: 16%

Results for COc1ccc(-n2c(SCC(=O)NC3CCCCC3)nc3c([nH]c4ccccc43)c2=O)cc1 ?
TDP1 cell CPT: inconclusive; DT40 TDP1 no CPT: 21µM*; ALOX12 inh: -7%

How did COc1ccccc1CNC(=O)c1c(O)nc2c(C)cccn2c1=O do in these assays?
TDP1 cell CPT: -13%; DT40 TDP1 no CPT: inconclusive; ALOX12 inh: -16%

What do the screens show for `CC1CCCN(C(=O)CNC(=O)c2sc3ccccc3c2Cl)C1` (centres undefined)?
TDP1 cell CPT: -28%; DT40 TDP1 no CPT: inconclusive; ALOX12 inh: -11%; HT1080NT lethal: -11%; HT1080 IDH1KD tx: -12%
